From PubChem
VP16 counter = counter-screen for ROR gamma inhibitors: Gal4-VP16 reporter | actives 3.5% (n = 310,000) | Potency, µM (top dose mostly 53.6 µM), without a hit: at the top dose activity, negative = inhibition, hits mostly inhibitors | Drosophila S2 Gal4-VP16 UAS-luciferase, luminescence, 20 h;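 note: Gal4-VP16 expression switched on by copper sulfate through the metallothionein promoter; potency is the fitted concentration of half-maximal effect; nearly all actives have a fitted effect of over 50% in size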
IL-1B inflam inh = blocks inflammasome-driven IL-1 beta release; activity change, % at 57.5 µM; actives 4.7% (n = 360,000); THP-1 LPS/ATP IL-1B secretion, AlphaLISA, 16 h; stronger effect = lower value; in the data active = activity change below about -50%; inconclusive = mostly about -30% to -49%
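THP-1 cells pretreated 1 hr with compounds (up to 57.5 uM final), then stimulated with LPS (250 ng/mL final) plus ATP (1.25 mM final); secreted IL-1B measured by AlphaLISA after 16 hr, decreased signal indicating inhibition.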
LDHA inh = LDHA (human) enzyme inhibition | P00338 | purified LDHA, NADH/diaphorase-resazurin fluorescence; stronger effect = lower value | activity change, % (values are at about 110 or 230 µM) | actives 0.15% (n = 480,000) | AID 1347041; in the data active = activity change below about -30%; inconclusive = mostly about -25% to -30%;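 note: plate controls were DMSO wells for no effect and wells without enzyme for full effect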
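Remaining NADH was detected by diaphorase (0.133 mg/mL) converting 37 µM resazurin to fluorescent resorufin, read at 0 and 20 minutes. The preceding 5-minute room-temperature reaction used 2 nM LDHA, 0.2 mM sodium pyruvate and 0.06 mM NADH at pH 7.4.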
DT40 TDP1 CPT = growth inhibition of DT40 Tdp1-/-;hTDP1 cells with camptothecin (screen for TDP1 inhibitors). chicken DT40 Tdp1-/-;hTDP1 cells + 20 nM CPT, ATP luminescence, 48 h. Potency, µM (series often up to 46.2 µM), without a hit: top-dose activity change, negative = growth inhibition, actives largely listed as inhibitors. actives 12% (n = 420,000). AID 686979; note: potency is the fitted concentration of half-maximal effect; nearly all actives have a fitted effect of over 55% in size
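Cell growth measured by CellTiter-Glo luminescence after a minimum 48 h, 37 C compound exposure with 20 nM CPT in Tdp1-knockout DT40 cells stably expressing hTDP1, seeded 400/well; qHTS titration format.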
TDP1 cell noCPT = qHTS for Inhibitors of human tyrosyl-DNA phosphodiesterase 1 (TDP1): qHTS in cells in absence of CPT. DT40 Tdp1-/- hTDP1 cells, no CPT, ATP luminescence, 48 h. Potency, µM (series often up to 46.2 µM), without a hit: at the highest dose activity change, negative = growth inhibition, hits mostly inhibitors. actives 15% (n = 420,000); note: potency is the fitted concentration of half-maximal effect; nearly all actives have a fitted effect of over 55% in size
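Stably hTDP1-transfected Tdp1-null chicken DT40 cells were treated with library compounds minus camptothecin and grown for at least 48 hr at 37 °C, after which cellular ATP was quantified by luminescence.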
RORg inh = inhibitors of mouse ROR gamma transcriptional activity. Potency, µM (doses to about 53.6 µM), for inactives: at the top dose activity change, negative = inhibition, usual class: inhibitors. Drosophila S2 Gal4-RORgamma UAS-luciferase reporter, 20 h. actives 5.4% (n = 310,000). P51450; note: potency is the fitted concentration of half-maximal effect; nearly all actives have a fitted effect of over 60% in size
Target sequence (P51450 whole entry, looked up, the tested form may be a part): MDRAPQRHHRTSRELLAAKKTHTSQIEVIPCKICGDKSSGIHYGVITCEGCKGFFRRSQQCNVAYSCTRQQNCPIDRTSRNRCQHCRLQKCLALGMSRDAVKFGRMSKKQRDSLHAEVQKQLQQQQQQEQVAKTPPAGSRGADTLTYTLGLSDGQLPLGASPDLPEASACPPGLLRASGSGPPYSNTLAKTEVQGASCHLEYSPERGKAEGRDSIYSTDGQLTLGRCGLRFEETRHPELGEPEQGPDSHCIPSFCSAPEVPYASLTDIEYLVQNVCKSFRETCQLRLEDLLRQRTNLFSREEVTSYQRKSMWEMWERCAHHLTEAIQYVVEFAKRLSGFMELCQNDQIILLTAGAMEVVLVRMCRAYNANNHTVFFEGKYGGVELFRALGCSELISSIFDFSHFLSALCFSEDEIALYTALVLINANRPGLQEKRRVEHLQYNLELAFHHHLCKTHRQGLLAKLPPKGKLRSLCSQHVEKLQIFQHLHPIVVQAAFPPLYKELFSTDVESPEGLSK
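Stably transfected Drosophila Schneider cells are the test system, with ROR gamma fused to Gal4 and luciferase under UAS control; luminescence is read after 20 hr of 700 uM copper sulfate induction at ambient temperature.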
* = called active by the depositor; ? = inconclusive; / = no result shown. An excerpt weighted towards active compounds, which were near 18% of everything screened. Unless noted, calls come from the whole dose curve; as a rule, active = well fitted curve in the direction sought with a large enough effect; inconclusive = small, poorly fitted or top-dose-only effect, or another doubt; inactive = no such curve, though single readings can be large; an effect the other way counts as inactive or inconclusive. Unless noted, % is set by controls: 0 for no effect and ±100 for the full control effect.

SMILES	VP16 counter	IL-1B inflam inh	LDHA inh	DT40 TDP1 CPT	TDP1 cell noCPT	RORg inh
CCn1nccc1C(=O)Nc1nc2ccccc2n1CCN1CCCCC1	?	?	3.7	35.5µM*	?	15.8µM*
O=C(N/N=C/c1cn(CCOc2ccccc2)c2ccccc12)c1ccncc1	10µM*	14.1	4.3	1.4%	-6.9%	6.31µM*
CCCn1nc(C(=O)Nc2ccc3nc(N4CCOCC4)sc3c2)ccc1=O	/	17.3	3.7	9.2µM*	10.3µM*	/
CC(c1ccc(Cl)cc1)n1c(-c2ccc3ccccc3n2)n[nH]c1=S (stereo not drawn)	4.47µM*	20.8	-5.3	-14.3%	-20.5%	1.78µM*
COc1cc2cc(C)nc(Cc3cccc4ccccc34)c2cc1OC	-17.9%	-8.4	3.8	14.6µM*	23.1µM*	?
COc1cc(C=NO)nc(-c2ccccn2)c1	/	61.2	3.8	1.3µM*	1.16µM*	/
O=C(N/N=C/c1c[nH]c2ccccc12)c1cc(Cl)ccc1O	6.31µM*	4.2	-1.0	?	-8.2%	5.01µM*
CCCC1NC(=O)c2cc3ccccc3cc2-n2c1nc1cc(F)ccc1c2=O (stereo not drawn)	/	6.8	2.5	?	20.6µM*	/
Cc1ccc(F)c(S(=O)(=O)NC(=O)C2(C)CCN2C(=O)CC(c2ccccc2)c2ccccc2)c1 (stereo not drawn)	/	0.0	-0.8	?	20.6µM*	/
O=C(CC1N=C2c3ccccc3N=C(SCc3ccc(Cl)cc3)N2C1=O)NC1CCCCC1 (stereo not drawn)	/	/	4.4	?	?	/
CCCCCCCCCCCCCCCC(=O)Nc1ccn(C2OC(CO)C(O)C2O)c(=O)n1 (stereo not drawn)	/	30.0	-7.3	0.651µM*	0.731µM*	/
O=S(=O)(c1ccccc1Cl)N1CCn2cccc2C1c1ccccc1F (stereo not drawn)	/	/	1.1	/	/	/
CCC(=O)N1Cc2cc(C(=O)NCC(F)(F)F)nc(-c3cccc(-c4cncnc4)c3)c2[C@@H]1CCO	/	-1.0	-0.5	20.6µM*	?	/
O=C(CN1CCOCC1)Nc1nc(-c2ccccc2Cl)cs1	18.3%	-28.8	-10.7	-7.8%	-8.3%	27.2%
CCc1ccc(-c2csc(/C(C#N)=C/Nc3cccc(C)c3C)n2)cc1	/	/	-3.9	/	/	/
Cc1ccc(NC(=O)c2c(NC(=O)C(F)(F)F)sc3c2CCCCC3)cc1	/	/	-11.9	2.59µM*	3.66µM*	/
Cc1ccc(C)c(N(C)C(=O)c2coc(=O)c3ccccc23)c1	21.6%	0.5	1.7	?	23.1µM*	4.0%
COc1ccc(Nc2nc(N)c([N+](=O)[O-])c(NCc3ccccc3)n2)cc1	-3.2%	35.6	-8.3	?	16.4µM*	43.6%
COc1ccccc1-c1nc2ccccc2nc1-c1ccccc1	7.8%	17.4	0.2	18.4µM*	?	3.1%
COc1cc(NS(=O)(=O)c2ccc(N/C=C\C(=O)c3ccc(C)cc3)cc2)nc(OC)n1	/	0.0	-4.0	11.6µM*	20.6µM*	/
CCNc1nc(=S)nc(NC(C)C)[nH]1	12.6µM*	7.3	3.6	-29.6%	?	10µM*
CCOC(=O)C(CCCOc1ccc(C)cc1)C(=O)OCC	-19.7%	7.6	-0.7	-10.8%	-9.4%	33.1%
O=C(Nc1ccc2ccccc2n1)C1CCCCC1	-13.9%	-16.2	-2.4	-24.3%	?	6.7%
Cc1cc(C(=O)N/N=C/c2cccc([N+](=O)[O-])c2)c2ccccc2n1	2.5%	4.8	-1.5	?	?	-37.7%
CCOc1cc(CNc2ccc(N3CCOCC3)cc2)cc(Br)c1OCC	-17.7%	?	1.7	?	16.4µM*	165.6%
SMILES	VP16 counter	IL-1B inflam inh	LDHA inh	DT40 TDP1 CPT	TDP1 cell noCPT	RORg inh
CSc1cccc(NC(=O)CCc2ncc(-c3ccccc3)o2)c1	/	/	3.3	/	/	/
Cc1ccc(-n2nc3c(N4CCC(C(=O)NCCc5cccs5)CC4)nnc(C)c3c2C)cc1	?	-3.5	-9.5	25.9µM*	29.1µM*	-39.8%
Cc1nc(Cl)nc(N(C)c2ccccc2)c1[N+](=O)[O-]	-2.1%	-81.8*	-2.1	?	?	-27.3%
CCOc1ccc(-c2nonc2NC(=O)c2oc3ccc(F)cc3c2C)cc1	/	/	-5.1	0.92µM*	0.82µM*	/
CCCc1cc(=O)n2nc(N3CCC(C(=O)NCc4cccc(Br)c4)CC3)sc2n1	/	/	-9.7	/	/	/
COc1ccc(C2CC(c3ccccc3O)=NN2c2ccccc2)cc1 (stereo not drawn)	/	10.8	-8.0	0.1%	-5.4%	/
CN(C)C(=O)CN1CCN(C(C(=O)O)c2cn(C)c3cc(C(=O)O)ccc23)CC1 (stereo not drawn)	/	/	-0.5	/	/	/
CCCc1ccc(OCC(=O)Nc2scc(-c3cccs3)c2C(=O)OC)cc1	/	/	-1.9	?	?	/
CC(C)(C)c1cc(C(=O)O)c(O)c(C(C)(C)C)c1	/	/	1.6	/	/	/
CCCNC(=S)N(Cc1cc2cc(C)ccc2n2nnnc12)CC(C)(C)CN(C)C	/	?	-7.4	?	?	/
Cc1cc(C)c(C(=O)c2cc3ccccc3o2)c(C)c1	/	/	0.8	/	/	/
N#Cc1c(-c2ccccc2)cc(-c2cccs2)nc1SCCS(=O)Cc1ccc(Cl)cc1 (stereo not drawn)	/	/	1.1	/	/	/
CC(Nc1cc(N2CCN(S(=O)(=O)N(C)C)CC2)ccc1[N+](=O)[O-])c1ccccc1 (stereo not drawn)	6.0%	16.1	-6.7	-5.1%	4.1%	2.8%
COc1ccc(S(=O)(=O)N2CCCCC2)cc1NC(=O)Cc1c[nH]c2ccccc12	-13.6%	-7.3	-1.6	?	14.6µM*	?
O=C(Nc1ccc(Cl)c(C(F)(F)F)c1)c1ccc2ccccc2c1	/	/	6.0	/	/	/
CCOC(=O)c1ccc(NC(=O)NCc2ccccc2OC)cc1	?	-1.1	-0.6	3.7%	-26.5%	-1.9%
Cc1ccc(-n2c(=O)c3c(cnn3C)n(Cc3ccccc3F)c2=O)cc1	/	/	-10.3	18.4µM*	-28.6%	/
O=C(NCc1ccc(Cl)cc1)C1CCN(S(=O)(=O)c2ccc3c(c2)CCCN3C(=O)C2CCC2)CC1	/	/	2.6	16.4µM*	20.6µM*	/
Cc1ccc2nc(-c3ccccc3)c(Cc3ccccn3)n2c1	/	25.1	1.5	?	?	/
Cc1ccc2[nH]c3c(c2c1)CCC3=O	2.7%	13.9	-7.6	-4.4%	-10.4%	-10.0%
O=C(Nc1ccc(C23CC4CC(CC(c5ccccc5)(C4)C2)C3)cc1)c1ccc(-c2ccccc2)cc1	/	/	1.1	/	/	/
